# Test results: PubChem BioAssay (Tox21)
# Values joined by “and” are separate entries in the source; they are usually repeats but may differ in a detail not shown here. Equal entries are not always repeated. Results filed as inconclusive are left out. Where a call stands in place of a potency, no number is given. Some compounds were tested as several samples or in several runs, with calls that do not always agree. Active and inactive are the calls of the source. Unless noted, the call rests on the fitted dose curve.
# Tests used:
# [1] = qHTS assay to identify small molecule antagonists of the sonic hedgehog signaling (Shh) pathway (AID 1259369); further: nearly all actives have a fitted effect of over 45% in size; further: potency means the concentration at half of the fitted maximal effect
# Procedure, shortened: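 Gli1 transcriptional reporter (firefly Luc) in NIH/3T3 background, conditioned-medium activated. 24hr exposure, luminescence endpoint.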
# [2] = target: Estrogen receptor beta (Homo sapiens) (UniProt Q92731); experiment: qHTS assay to identify small molecule agonists of the estrogen receptor beta (ER-beta) signaling pathway (AID 1259377; active means well fitted activation curve with a large enough effect in the signal ratio in the repeat runs, not every such curve was filed as active; the % refers to the signal ratio; further: potency means the concentration at half of the fitted maximal effect)
# Procedure, shortened: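 Measured by fluorescence intensity from a B/G FRET beta-lactamase substrate (2 h, room temperature) in ER-beta-UAS-bla HEK293T cells treated with DMSO-dissolved compounds for 16 hr at 37C and 5% CO2.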
# [3] = target: Estrogen receptor beta (Homo sapiens) (UniProt Q92731); experiment: qHTS assay to identify small molecule antagonists of the estrogen receptor beta (ER-beta) signaling pathway (AID 1259378; active means well fitted inhibition curve with a large enough effect in the signal ratio in the repeat runs, not every such curve was filed as active; the % refers to the signal ratio)
# Procedure, shortened: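 Antagonist mode: compounds added to beta-lactamase reporter HEK293T ER-beta-UAS cells stimulated with E2 (1nM final), 16 hr at 37C. LiveBLAzer B/G FRET substrate, 2 hours room temperature, fluorescence read-out.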
# [4] = qHTS assay to identify small molecule agonists of the androgen receptor (AR) signaling pathway in the presence of an antagonist - cell viability counter screen (AID 1259379; active means well fitted curve in the direction sought with a large enough effect in the repeat runs; an effect the other way counts as inactive or inconclusive; further: nearly all actives have a fitted effect of over 25% in size; further: potency means the concentration at half of the fitted maximal effect)
# Procedure, shortened: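 Counter screen for cell viability run in parallel with the AR agonist-mode luciferase assay. MDA-kb2 cells were co-treated with nilutamide (3.0uM final) and compounds, then incubated 16 hr at 37C, and CellTiter-Fluor fluorescence was measured.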
# [5] = qHTS assay to identify small molecule agonists of the estrogen receptor beta (ER-beta) signaling pathway - cell viability counter screen (AID 1259380; active means well fitted curve in the direction sought with a large enough effect in the repeat runs; an effect the other way counts as inactive or inconclusive; further: nearly all actives have a fitted effect of over 30% in size)
# Procedure, shortened: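 In this qHTS counter screen, HEK293T cells carrying an ER-beta/UAS beta-lactamase reporter, grown in 2% charcoal-stripped FBS, received compound for 16 hr; ATP-based CellTiter-Glo luminescence was then read after 30 min at room temperature.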
# [6] = qHTS assay to identify small molecule antagonists of the estrogen receptor beta (ER-beta) signaling pathway - cell viability counter screen (AID 1259382; active means well fitted curve in the direction sought with a large enough effect in the repeat runs; an effect the other way counts as inactive or inconclusive;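 further: HEK293T cells carrying ER-beta-UAS-bla reporter stimulated with estradiol; series mostly up to about 92 µM; nearly all actives have a fitted effect of over 55% in size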)
# Procedure, shortened: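 HEK293T ER-beta-UAS-bla, 2% charcoal-stripped FBS; compounds + 1nM E2 16 hr 37C; CellTiter-Glo luminescence, 30 min RT.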
# [7] = qHTS assay to identify small molecule agonists or antagonists of the thyroid stimulating hormone receptor (TSHR) signaling pathway - wild type cell line counter screen (AID 1259384)
# Procedure, shortened: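 Counter screen in untransfected Hek293: compounds (15-point titration, triplicate) plus phosphodiesterase inhibitor Ro20-1724 added after 18 h plating; 30 min RT. Intracellular cAMP via competitive d2/cryptate immunoassay, 1 h incubation.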
# [8] = target: Thyrotropin receptor (Homo sapiens) (UniProt P16473); experiment: qHTS assay to identify small molecule antagonists of the thyroid stimulating hormone receptor (TSHR) signaling pathway (AID 1259385); further: nearly all actives have a fitted effect of over 20% in size
# Procedure, shortened: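 Antagonist mode: compound-treated TSHR-expressing HEK293 cells were stimulated with 1.5 ng/mL TSH (final) in presence of Ro20-1724 for 30 min at RT. HTRF cAMP detection after 1 h; each compound tested at 15 concentrations, triplicate.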
# [9] = target: Androgen receptor (Homo sapiens) (UniProt P10275); experiment: qHTS assay to identify small molecule agonists of the androgen receptor (AR) signaling pathway in the presence of an antagonist (AID 1259381); further: nearly all actives have a fitted effect of over 15% in size
# Procedure, shortened: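 AR antagonist background: nilutamide 3.0uM final. Cell line: MDA-kb2, MMTV-driven luciferase, responsive to both AR and GR. Exposure 16hr, 37C, no CO2; ONE-Glo luminescence.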
# [10] = target: Estrogen receptor (Homo sapiens) (UniProt P03372); experiment: qHTS assay to identify small molecule agonists of the estrogen receptor alpha (ER-alpha) signaling pathway in the presence of an antagonist (AID 1259383); further: nearly all actives have a fitted effect of over 15% in size; further: potency means the concentration at half of the fitted maximal effect; on activation: top concentration of the series differs between compounds
# Procedure, shortened: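 ER-alpha agonism measured under antagonist challenge: 10.0nM ICI-182,780 (final) plus compound, 15 concentrations, 22hr, VM7Luc4E2 ERE-luciferase cells. Read by luminescence.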
# Chain of Thyrotropin receptor (Homo sapiens) (P16473 whole entry, looked up): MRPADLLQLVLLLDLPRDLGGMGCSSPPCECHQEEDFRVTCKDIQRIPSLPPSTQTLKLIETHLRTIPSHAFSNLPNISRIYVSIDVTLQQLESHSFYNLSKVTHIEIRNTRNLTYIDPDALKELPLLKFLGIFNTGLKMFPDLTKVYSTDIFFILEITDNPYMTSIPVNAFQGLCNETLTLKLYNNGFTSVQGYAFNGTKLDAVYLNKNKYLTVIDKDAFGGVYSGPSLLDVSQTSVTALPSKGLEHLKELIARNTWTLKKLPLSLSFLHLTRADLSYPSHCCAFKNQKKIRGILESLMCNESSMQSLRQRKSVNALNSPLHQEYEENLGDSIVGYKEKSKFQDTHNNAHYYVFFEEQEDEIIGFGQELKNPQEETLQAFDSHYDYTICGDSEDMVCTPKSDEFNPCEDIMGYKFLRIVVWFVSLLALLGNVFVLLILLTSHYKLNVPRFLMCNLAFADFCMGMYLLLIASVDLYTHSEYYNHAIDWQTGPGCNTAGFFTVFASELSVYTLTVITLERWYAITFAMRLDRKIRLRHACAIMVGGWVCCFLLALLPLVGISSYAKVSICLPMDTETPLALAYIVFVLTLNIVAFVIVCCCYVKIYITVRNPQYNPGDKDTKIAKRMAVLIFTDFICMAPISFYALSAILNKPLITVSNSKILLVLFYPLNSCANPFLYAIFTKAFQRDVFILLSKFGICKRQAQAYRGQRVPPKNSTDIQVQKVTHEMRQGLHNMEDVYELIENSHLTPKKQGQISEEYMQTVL
# Chain of Estrogen receptor beta (Homo sapiens) (Q92731 whole entry, looked up): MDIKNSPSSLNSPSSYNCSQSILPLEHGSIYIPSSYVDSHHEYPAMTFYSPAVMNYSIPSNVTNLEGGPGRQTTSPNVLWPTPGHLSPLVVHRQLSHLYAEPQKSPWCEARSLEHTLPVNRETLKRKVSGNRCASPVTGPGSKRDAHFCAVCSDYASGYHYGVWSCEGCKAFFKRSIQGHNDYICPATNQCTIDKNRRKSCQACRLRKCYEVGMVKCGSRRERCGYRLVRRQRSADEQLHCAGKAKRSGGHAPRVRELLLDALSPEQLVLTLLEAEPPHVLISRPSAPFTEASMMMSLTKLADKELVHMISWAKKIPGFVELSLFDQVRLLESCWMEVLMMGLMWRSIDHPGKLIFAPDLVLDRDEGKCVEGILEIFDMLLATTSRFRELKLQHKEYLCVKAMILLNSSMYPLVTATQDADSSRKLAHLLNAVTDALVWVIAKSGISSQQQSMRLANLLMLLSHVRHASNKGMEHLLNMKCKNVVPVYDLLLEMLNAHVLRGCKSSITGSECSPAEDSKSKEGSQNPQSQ
# Chain of Estrogen receptor (Homo sapiens) (P03372 whole entry, looked up): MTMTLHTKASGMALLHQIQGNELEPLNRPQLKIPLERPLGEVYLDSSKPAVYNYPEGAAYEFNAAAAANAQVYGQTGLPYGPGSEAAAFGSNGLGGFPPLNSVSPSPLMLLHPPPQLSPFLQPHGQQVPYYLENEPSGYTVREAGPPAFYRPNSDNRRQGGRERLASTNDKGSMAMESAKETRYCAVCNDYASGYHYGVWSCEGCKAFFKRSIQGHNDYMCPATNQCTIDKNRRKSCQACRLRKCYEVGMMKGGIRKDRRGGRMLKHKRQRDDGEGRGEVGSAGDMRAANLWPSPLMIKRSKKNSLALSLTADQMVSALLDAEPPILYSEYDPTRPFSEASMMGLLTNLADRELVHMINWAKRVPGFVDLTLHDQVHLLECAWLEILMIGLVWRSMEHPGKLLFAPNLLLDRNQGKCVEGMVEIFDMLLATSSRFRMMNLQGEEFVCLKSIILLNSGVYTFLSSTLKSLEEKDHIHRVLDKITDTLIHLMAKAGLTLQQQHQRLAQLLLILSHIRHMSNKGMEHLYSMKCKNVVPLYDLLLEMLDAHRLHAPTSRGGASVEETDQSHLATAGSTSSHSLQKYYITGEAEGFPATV
# Chain of Androgen receptor (Homo sapiens) (P10275 whole entry, looked up): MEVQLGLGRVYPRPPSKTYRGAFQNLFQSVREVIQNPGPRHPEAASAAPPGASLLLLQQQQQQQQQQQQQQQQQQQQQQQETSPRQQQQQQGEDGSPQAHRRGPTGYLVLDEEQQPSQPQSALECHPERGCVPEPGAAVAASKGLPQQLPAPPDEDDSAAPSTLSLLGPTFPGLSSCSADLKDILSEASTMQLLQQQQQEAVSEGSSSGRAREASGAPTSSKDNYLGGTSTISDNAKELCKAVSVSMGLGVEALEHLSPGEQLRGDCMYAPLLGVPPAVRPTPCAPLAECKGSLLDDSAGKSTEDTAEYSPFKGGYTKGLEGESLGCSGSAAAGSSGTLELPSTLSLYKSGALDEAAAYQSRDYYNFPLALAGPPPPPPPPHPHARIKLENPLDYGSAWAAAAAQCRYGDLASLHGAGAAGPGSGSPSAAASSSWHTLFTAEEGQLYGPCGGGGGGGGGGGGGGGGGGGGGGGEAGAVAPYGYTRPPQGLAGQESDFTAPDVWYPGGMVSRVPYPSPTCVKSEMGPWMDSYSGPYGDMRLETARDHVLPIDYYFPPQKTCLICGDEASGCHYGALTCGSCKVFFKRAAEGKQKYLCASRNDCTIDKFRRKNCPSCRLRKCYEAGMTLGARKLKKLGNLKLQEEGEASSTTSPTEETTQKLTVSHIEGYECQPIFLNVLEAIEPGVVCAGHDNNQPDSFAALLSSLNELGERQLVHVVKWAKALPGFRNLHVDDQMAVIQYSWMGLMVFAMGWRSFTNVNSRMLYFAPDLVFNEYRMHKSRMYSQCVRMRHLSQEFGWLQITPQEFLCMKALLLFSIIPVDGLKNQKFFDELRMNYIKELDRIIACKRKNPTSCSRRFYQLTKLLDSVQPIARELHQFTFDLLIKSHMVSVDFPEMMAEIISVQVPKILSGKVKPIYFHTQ
SMILES,Potency [1],Potency [2],Potency [3],Potency [4],Potency [5],outcome [6],outcome [7],outcome [8],Potency [9],Potency [10]
O=C1c2ccccc2CCc2ccccc21,inactive,inactive,inactive,inactive,inactive,inactive,inactive,inactive,–,–
OCc1cccc(Oc2ccccc2)c1,inactive,–,inactive,inactive,inactive,inactive,inactive,inactive,inactive,–
COCCOC(=O)c1ccccc1C(=O)OCCOC,inactive,inactive,inactive,inactive,inactive,inactive,inactive,inactive,–,–
C=Cc1ccc(C)cc1,inactive,inactive,inactive,inactive,inactive,inactive,–,inactive,–,–
CCCCCCCCCCN,inactive,inactive,inactive,inactive,inactive,inactive,–,inactive,–,–
N#Cc1ccccc1,inactive,inactive,inactive,inactive,inactive,inactive,–,inactive,–,–
CCCCOC(=O)c1ccc(N)cc1,inactive,inactive,–,inactive,inactive,inactive,–,inactive,–,inactive
CCc1ccccc1CC,inactive,inactive,inactive,inactive,inactive,inactive,–,inactive,–,inactive
CC(=O)OCCOC(C)=O,inactive,inactive,inactive,inactive,inactive,inactive,–,inactive,–,inactive
CCOC(=O)c1ccc(N)cc1,inactive,inactive,inactive,inactive,inactive,inactive,–,inactive,–,–
CCOCCOCCOCCO,inactive,inactive,inactive,inactive,inactive,inactive,–,inactive,–,–
CCCCC(C=O)CC (centres undefined),inactive,inactive,inactive,inactive,inactive,inactive,–,inactive,–,inactive
CN(C)CCOC(=O)COc1ccc(Cl)cc1,inactive,inactive,inactive,inactive,inactive,inactive,inactive,inactive,–,–
C[C@]12CC[C@@H]3c4ccc(O)cc4CC[C@H]3[C@@H]1C[C@@H](O)[C@@H]2O,13.7 µM (active) and 5.96 µM (active),4.3 nM (active) and 3 nM (active),–,inactive,–,inactive,–,inactive,–,–
CCCCCCCCCCCC(=O)OC,inactive,inactive,inactive,inactive,inactive,inactive,–,inactive,–,inactive
Cc1ccc(S(=O)(=O)N=C=O)cc1,6 µM (active) and inactive,inactive,inactive,inactive,inactive,inactive,–,inactive,–,inactive
N[C@H](Cc1c[nH]c2ccccc12)C(=O)O,inactive,inactive,inactive,inactive,inactive,inactive,inactive,inactive,–,–
O=C1C(c2[nH]c3ccccc3c2O)=Nc2ccccc21,inactive,–,inactive,inactive,inactive,inactive,inactive,inactive,–,–
O=C(O)c1ccc(C(=O)O)c(C(=O)O)c1,inactive,–,–,inactive,inactive,inactive,inactive,inactive,inactive,inactive
Nc1ccc(Cl)c(N)c1,inactive,inactive,inactive,inactive,inactive,inactive,–,inactive,–,inactive
C=CCc1ccc(OC)c(OC)c1,inactive,inactive,inactive,inactive,inactive,inactive,inactive,inactive,–,–

SMILES,Potency [1],Potency [2],Potency [3],Potency [4],Potency [5],outcome [6],outcome [7],outcome [8],Potency [9],Potency [10]
C=C(C)[C@H]1CC=C(C)C(=O)C1,inactive,inactive,inactive,inactive,inactive,inactive,inactive,inactive,–,–
CC(=O)c1ccc(O)cc1,inactive,–,inactive,inactive,inactive,inactive,–,inactive,–,inactive
C=C(C)C(=O)OCC(C)C,619 nM (active) and inactive,inactive,inactive,inactive,inactive,inactive,–,inactive,–,inactive
NCCCCCCN,inactive,–,–,inactive,inactive,inactive,inactive,inactive,–,–
COCCCN,inactive,–,–,inactive,inactive,inactive,–,inactive,–,inactive
CCOCC(=O)O,inactive,–,–,inactive,inactive,inactive,–,inactive,–,inactive
C=CC(=O)OCCC(=O)O,inactive,–,–,inactive,inactive,inactive,inactive,inactive,–,inactive
CCO[Si](CCCN)(OCC)OCC,inactive,–,–,inactive,inactive,inactive,inactive,inactive,–,inactive
OC1C(O)C(O)C(O)C(O)C1O (centres undefined),inactive,–,–,inactive,inactive,inactive,–,inactive,–,inactive
O=C(O)CCCCCCCCC(=O)O,inactive,–,–,inactive,inactive,inactive,inactive,inactive,–,–
CCCCCCO,inactive,–,–,inactive,inactive,inactive,inactive,inactive,–,inactive
O=C1CCCC1,–,inactive,inactive,inactive,inactive,inactive,–,–,–,inactive
CCCOC(=O)c1ccccc1,inactive,–,–,inactive,inactive,inactive,inactive,inactive,–,–
C=C(C)CNCC,inactive,–,–,inactive,inactive,inactive,inactive,inactive,–,–
CNC(=O)Oc1ccc2c(c1)[C@]1(C)CCN(C)[C@@H]1N2C,inactive,–,–,inactive,inactive,inactive,inactive,inactive,–,inactive
O=S(=O)(O)c1ccccc1,inactive,–,–,inactive,inactive,inactive,–,inactive,–,–
CC(C)(Oc1ccc(CCNC(=O)c2ccc(Cl)cc2)cc1)C(=O)O,inactive,–,–,inactive,inactive,inactive,–,inactive,–,inactive
COc1ccc(C)cc1N,inactive,–,–,inactive,inactive,inactive,inactive,inactive,inactive,inactive
CCNc1cccc(C)c1,inactive,–,–,inactive,inactive,inactive,–,inactive,–,inactive
CC(C)=CCl,inactive,–,–,inactive,inactive,inactive,inactive,inactive,–,inactive
CCCCCCCC=O,inactive,–,–,inactive,inactive,inactive,–,–,–,inactive

SMILES,Potency [1],Potency [2],Potency [3],Potency [4],Potency [5],outcome [6],outcome [7],outcome [8],Potency [9],Potency [10]
CC(O)CC(C)(C)O (centres undefined),inactive,–,–,inactive,inactive,inactive,–,–,–,–
CC(C)CCCCCCCOC(=O)CCCCC(=O)OCCCCCCCC(C)C,inactive,–,–,inactive,inactive,inactive,–,inactive,–,–
O=S(=O)(O)c1ccc(N=Nc2c(O)ccc3cc(S(=O)(=O)O)ccc23)cc1,inactive,–,–,54.7 µM (active) and 30.6 µM (active),inactive,inactive,–,–,–,inactive
COc1ccc(OC)cc1,inactive,–,–,inactive,inactive,inactive,inactive,inactive,–,inactive
Nc1nc(N)nc(-c2ccccc2)n1,–,inactive,inactive,inactive,inactive,inactive,inactive,inactive,–,inactive
CC(C)c1cccc(C(C)C)c1,inactive,–,–,inactive,inactive,inactive,inactive,inactive,–,inactive
CCCCCCC=O,inactive,–,–,inactive,inactive,inactive,–,inactive,–,inactive
COC(=O)c1cccnc1,inactive,–,–,inactive,inactive,inactive,–,inactive,inactive,–
Cc1ccc2ncccc2c1,inactive,–,–,inactive,inactive,inactive,–,inactive,–,inactive
CC1(C)NC(=O)NC1=O,inactive,–,–,inactive,inactive,inactive,inactive,inactive,–,inactive
CC1(C)S[C@@H]2[C@H](NC(=O)COc3ccccc3)C(=O)N2[C@H]1C(=O)O,inactive,–,–,inactive,inactive,inactive,–,inactive,–,inactive
O=C(O)c1cc2ccccc2cc1O,inactive,–,–,inactive,inactive,inactive,inactive,inactive,inactive,inactive
COC(=O)CCCC(=O)OC,inactive,–,–,inactive,inactive,inactive,–,inactive,–,–
CC1(C)CC(N)CC(C)(CN)C1 (centres undefined),inactive,–,–,inactive,inactive,inactive,inactive,inactive,–,13.9 µM (active) and inactive
CC(=O)CCC=C(C)C,inactive,–,–,inactive,inactive,inactive,inactive,inactive,–,inactive
NC(=S)NNC(N)=S,inactive,–,–,inactive,inactive,inactive,inactive,inactive,–,–
O=C(OCC1CCC2OC2C1)C1CCC2OC2C1 (centres undefined),inactive,–,–,inactive,inactive,inactive,inactive,inactive,–,inactive
COc1cc(OC)c(C(=O)CCCN2CCCC2)c(OC)c1,inactive,–,–,inactive,inactive,inactive,–,inactive,inactive,–
CC(C)OC(=O)COc1ccc(Cl)cc1Cl,inactive,–,–,inactive,inactive,inactive,–,inactive,–,inactive
O=C(O)c1ccccc1C(=O)O,inactive,–,–,inactive,inactive,inactive,–,inactive,–,inactive
